Assay outcomes: PubChem, several laboratories
ADAM10 inh: ADAM10 inhibition, QFRET primary screen | O14672 | recombinant ADAM10, EDANS/DABCYL FRET peptide cleavage, 3 h | inhibition, % at 7 µM | 370,000 tested, 0.62% active | AID 720582;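 active means inhibition above a per-campaign cutoff equal to the mean of compounds falling between control-based bounds plus 3 SD, cut at about 20% in these data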
FAS TE block: inhibitors of human fatty acid synthase thioesterase domain. inhibition, % at 15 µM. AID 602261. 360,000 tested, 0.67% active. recombinant FAS-TE, OMFH fluorogenic substrate, fluorescence endpoint. P49327;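 active means compounds whose normalised, plate-corrected inhibition of enzyme fluorescence in the single-dose primary screen is 50% or more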
ADAM17 inh: inhibitors of human ADAM17; P78536; recombinant ADAM17, EDANS/DABCYL FRET peptide cleavage; inhibition, % at 6.95 µM; 370,000 tested, 0.83% active; AID 720648;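 active means inhibition above the mean of compounds lying between control limits plus 3 SD, set per campaign, cut at about 8.5% in these data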
aDG glyco act: alpha-DG glycosylation activation; activation, % at 10 µM; 360,000 tested, 0.22% active; Pro5-aDG cells, alpha-DG glycosylation AlphaScreen (IIH6); 0% Pro5, 100% B10-LARGE cell signal;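 active means activation of at least 8% versus controls, or a plate z-score of at least 8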;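 further: Pro5 are CHO cells carrying HIG-tagged alpha-DG that lacks glycosylation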
NR3A LBD binder: NR3A (human) ligand-binding domain modulation; 340,000 tested, 2.5% active; Tm shift relative to glycine control, % at 25 µM; NR3A LBD differential scanning fluorimetry, Tm shift; 0% = protein alone, 100% = glycine-bound protein; AID 1259313;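 active means melting temperature shift of at least 10% of the positive control shift, at one fixed dose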
Numbers stand for hits; - = inactive; . = not tested or not shown. Hits are enriched below; roughly 4% of the tested compounds scored in any of these assays.

SMILES	ADAM10 inh	FAS TE block	ADAM17 inh	aDG glyco act	NR3A LBD binder
COc1ccc(-c2noc(C3CCCN(C(=O)Nc4ccccc4)C3)n2)cc1 (configuration not stated)	-	-	-	-	-
O=C(C(=O)c1cccnc1)c1cccnc1	-	-	-	-	-
O=C(Nc1ccc(Nc2ccccc2)cc1)c1ccccc1	-	.	-	.	13
C/C(=N\Nc1cc(-c2ccccc2)nc(-c2ccccc2)n1)c1ccc(O)c(C)c1	-	-	-	-	28
Cc1cc(Oc2ccc(N)cn2)ccc1Cl	-	-	-	-	13.9
CCn1nc(C)c(CNC(=O)c2cc(COc3ccc(C)nc3)on2)c1C	-	-	-	-	-
Cc1cc(C)c(C(N)=O)c(NC(=O)Nc2ccccc2)n1	-	-	-	-	-
COC(=O)c1cc2oc(C)cc2n1CC(=O)N(C)c1ccccc1	-	-	-	-	10.6
COc1ccc(Cl)cc1C(=O)Nc1cccc2ncccc12	-	-	-	-	-
O=C(Nc1ccc(Cl)c(S(=O)(=O)Nc2ccccc2Cl)c1)c1cccs1	-	-	-	-	31
Cc1ccc(NC(=S)N2CCOCC2)c(C)c1	-	-	-	-	16.2
CC(C)CNC(=O)c1ccccc1NC(=O)CSCc1ccccc1	-	-	-	-	14
O=C(Nc1ccc([N+](=O)[O-])cc1)Nc1ccc2c(c1)OCCO2	-	-	-	-	21
O=C(N/N=C/c1c(F)cccc1Cl)C1CC1	-	-	-	-	-
O=c1c([N+](=O)[O-])c(O)c2ccccc2n1Cc1ccccc1	-	-	-	-	10
Nc1cccc2nsnc12	-	-	-	-	-
C[C@H](NC(=O)Cc1cccc2ccccc12)C(=O)N1CCCN(C)CC1	-	-	-	-	-
Cc1ccc(/C=C/C(=O)c2ccc(O)cc2)cc1	-	-	-	-	-
C=CCNc1nc(C(F)(F)F)nc2c1nnn2Cc1ccccc1Cl	-	-	-	-	-
Cc1ccc2nc(NC(=O)c3ccc4ncsc4c3)sc2c1	-	-	-	-	18
CCOC(=O)c1cnn(-c2ccc(NS(=O)(=O)c3ccc(Cl)cc3)cc2)c1C(F)(F)F	-	-	-	-	16
N#Cc1ccc(C23CC4(C2)[C@H](CN(P(=O)(c2ccccc2)c2ccccc2)[C@@H]4c2ccccc2)C3c2ccc(Cl)nc2)cc1 (some centres not stated)	.	72.5	.	-	-
Cc1ccccc1Cn1nnc(C(=O)Nc2cccc(C)c2C)c1N	-	-	-	-	-
O=C1ON=C(c2ccccc2)/C1=C/c1ccc(O)c(O)c1	-	-	-	-	16.4
Cc1ccc(S(=O)(=O)N(CC(=O)N2CCOCC2)CC(=O)N2CCOCC2)cc1	-	-	-	-	-
SMILES	ADAM10 inh	FAS TE block	ADAM17 inh	aDG glyco act	NR3A LBD binder
CN(CC(=O)Nc1ccc(N2CCOCC2)cc1)C(=O)c1cn(-c2ccccc2)nc1-c1ccccc1	-	-	-	-	-
COc1ccc(C2CC(c3ccccc3)=NN2c2ccc(S(N)(=O)=O)cc2)cc1 (configuration not stated)	-	-	-	-	-
COc1ccc(Oc2c(-c3ccc(O)cc3O)n[nH]c2C)cc1	-	-	-	-	-
Cc1ccc(C(C)C)c(OCc2ccc(C(=O)N/N=C/c3ccc(O)cc3O)cc2)c1	-	-	-	-	26
COc1cc(NC(=O)c2ccc3snnc3c2)cc(OC)c1	-	-	-	-	18.9
OC(CNCCC1C=Nc2ccccc21)Cn1c2ccc(Cl)cc2c2cc(Cl)ccc21 (configuration not stated)	-	-	-	-	27
Oc1ccc(/C=C/c2ccc3cccc(O)c3n2)cc1Br	-	-	-	-	30
CCOc1ccc(C(=O)N/N=C/c2ccc(SC)cc2)cc1	-	-	-	-	-
Cc1cccc(OCC(=O)NC(=S)Nc2ccccc2N2CCOCC2)c1C	-	-	-	-	16
CN(CC(=O)NCCCN1CCOCC1)S(=O)(=O)c1ccc(Cl)cc1	-	-	-	-	-
Cc1ccccc1NC(=O)Cc1nc(COC(=O)c2ncc(Cl)c(Cl)c2Cl)cs1	-	-	-	-	-
Cc1ccccc1Nc1nc(Cl)nc(NC(C)(C)C)n1	-	-	-	-	.
CCCCn1c(N)c(N(CC(C)C)C(=O)c2cccc(S(=O)(=O)N(C)c3ccc(C)cc3)c2)c(=O)[nH]c1=O	-	-	-	-	-
CCCCOc1ccc(OCCCC)c2c1NC1(N2)C(=O)N(C(C)=O)c2ccccc21	-	-	-	-	13.1
N#Cc1c(NC(=O)c2ccccc2)sc2c1CCCCC2	-	-	-	-	-
O=C(Nc1ccccc1)Nc1sccc1-c1nc2ccccc2s1	-	-	-	-	21.5
CCOc1ccccc1N1CCN(C(=O)c2ccc(NS(=O)(=O)c3ccc4[nH]c(=O)[nH]c4c3)cc2)CC1	-	-	-	-	-
NC(=O)NC(=O)C(Nc1ccc2c(c1)CCC2)c1ccccc1 (configuration not stated)	-	-	-	-	-
O=C(O)c1ccc2c(=O)n3c(nc2c1)/C(=C/c1cccc(O)c1)CC3	-	-	-	-	-
O=C(Nc1cc(S(=O)(=O)N2CCCCC2)ccc1O)c1ccccc1NS(=O)(=O)c1ccc(F)cc1	-	-	-	-	21.0
O=C(/C=C/c1cccs1)c1ccc([N+](=O)[O-])cc1	-	-	-	-	-
O=C(/C=C/c1ccccc1)NC(NC(=S)Nc1cc(Cl)ccc1Cl)C(Cl)(Cl)Cl (configuration not stated)	-	-	-	-	30
Cc1ccc2[nH]c(=O)c(CN(CC3CCCO3)C(=S)NCc3ccco3)cc2c1 (configuration not stated)	-	-	-	-	13.1
COc1ccc(C(c2nnnn2C2CCCC2)N2CCC(C(N)=O)CC2)c(OC)c1 (configuration not stated)	-	-	-	-	14.2
CC(C#N)(NC(=O)CN1CCN(S(=O)(=O)c2ccc(Br)cc2Cl)CC1)C1CC1 (configuration not stated)	-	-	-	-	10.2
SMILES	ADAM10 inh	FAS TE block	ADAM17 inh	aDG glyco act	NR3A LBD binder
C/C(=N\Nc1nncc2ccccc12)c1ccc(O)cc1	-	-	-	-	-
CC1(c2nnnn2-c2ccc3c(c2)OCCO3)CCC(=O)N1CC(F)(F)F (configuration not stated)	-	-	-	-	.
COc1ccc(NC(=O)CN(Cc2ccccc2)Cc2ccccc2)cc1S(N)(=O)=O	-	-	-	-	-
COc1ccccc1OCCCOc1c(C)cc(C)cc1Br	-	-	-	-	16
O=C(Nc1ccc(Cl)cc1)Nc1ccc(N2CCOCC2)cc1	-	-	-	-	11
CCc1nn(CCCC(=O)NCc2ccc(OC(C)C)cc2)c(=O)c2cc3occc3n12	-	-	-	-	16
CCn1c(Cc2ccccc2)nnc1SCc1ccc([N+](=O)[O-])cc1	-	-	-	-	-
Cc1ccc(OCCNC(=O)c2cc(C(=O)NCCOc3ccc(C)cc3)cc([N+](=O)[O-])c2)cc1	-	-	-	-	-
O=C(CCCc1ccccc1)NCc1cccnc1	-	-	-	-	-
